Results from PubChem BioAssay.
For some assays here: Measured potencies and affinities stand elsewhere. Active and inactive are the calls of the source.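 The calls were made as follows, unless noted: active = primary screen active and over 50% activation in each of two duplicate runs; inactive = the rest.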

Legend:
[1] = system: TRPC4 beta (transient receptor potential cation channel C4), mouse; assay: activators of mouse TRPC4 channel, confirmation, cell-based, Fluo4 calcium, HEK293 TRPC4beta/mu-opioid, duplicates, 10 µM (AID 2426;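 active = fluorescence ratio normalized to control raised more than 50% in primary screen plus both repeat runs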;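 as to activation: percent rise of integrated ratio over buffer wells lacking compound which define 0%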); conditions: Fluo4 calcium fluorescence, at 10 µM; active compounds read high
[2] = system: transient receptor potential cation channel C4 beta (TRPC4), mouse; assay: activators of mouse TRPC4 channel, confirmation, cell-based, second round, Fluo4, HEK293 TRPC4beta/mu-opioid, 1 µM (AID 2461); conditions: Fluo4 calcium fluorescence, at 1 µM; active compounds read high;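 as to activation: 0% = wells without test compound as baseline of integrated fluorescence ratio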
[3] = system: TRPC4 (transient receptor potential cation channel C4 beta), mouse; assay: positive allosteric modulators of mouse TRPC4, confirmation, cell-based, second round, Fluo-4, HEK293 TRPC4beta/mu-opioid, 1 µM (AID 2554;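 active = primary screen hit whose fluorescence ratio, in both repeats, exceeds the weak agonist control mean by 3 SD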); conditions: DAMGO EC20, Fluo-4 calcium flux, at 1 µM; active compounds read high
[4] = system: TRPC4 beta (transient receptor potential cation channel C4), mouse; assay: positive allosteric modulators of mouse TRPC4, confirmation, cell-based, Fluo-4, HEK293 TRPC4beta/mu-opioid (AID 2555;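 active = primary screen hit whose calcium fluorescence ratio, in both repeats, exceeds the weak agonist control mean by 3 SD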); conditions: DAMGO EC20, Fluo-4 calcium flux, at 10 µM; active compounds read high
[5] = molecular target: Short transient receptor potential channel 4 (Mus musculus) (UniProt Q9QUQ5); assay: inhibitors of mouse TRPC4 channel, confirmation, cell-based, Fluo4, HEK293 TRPC4beta/mu-opioid (AID 2636;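 active = calcium signal cut by more than 3 SD below the full-agonist control yet still positive, in both repeats and the earlier primary screen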); conditions: DAMGO, Fluo4 calcium flux, at 10 µM; active compounds read high
Short transient receptor potential channel 4 (Mus musculus), sequence (Q9QUQ5 whole entry, looked up): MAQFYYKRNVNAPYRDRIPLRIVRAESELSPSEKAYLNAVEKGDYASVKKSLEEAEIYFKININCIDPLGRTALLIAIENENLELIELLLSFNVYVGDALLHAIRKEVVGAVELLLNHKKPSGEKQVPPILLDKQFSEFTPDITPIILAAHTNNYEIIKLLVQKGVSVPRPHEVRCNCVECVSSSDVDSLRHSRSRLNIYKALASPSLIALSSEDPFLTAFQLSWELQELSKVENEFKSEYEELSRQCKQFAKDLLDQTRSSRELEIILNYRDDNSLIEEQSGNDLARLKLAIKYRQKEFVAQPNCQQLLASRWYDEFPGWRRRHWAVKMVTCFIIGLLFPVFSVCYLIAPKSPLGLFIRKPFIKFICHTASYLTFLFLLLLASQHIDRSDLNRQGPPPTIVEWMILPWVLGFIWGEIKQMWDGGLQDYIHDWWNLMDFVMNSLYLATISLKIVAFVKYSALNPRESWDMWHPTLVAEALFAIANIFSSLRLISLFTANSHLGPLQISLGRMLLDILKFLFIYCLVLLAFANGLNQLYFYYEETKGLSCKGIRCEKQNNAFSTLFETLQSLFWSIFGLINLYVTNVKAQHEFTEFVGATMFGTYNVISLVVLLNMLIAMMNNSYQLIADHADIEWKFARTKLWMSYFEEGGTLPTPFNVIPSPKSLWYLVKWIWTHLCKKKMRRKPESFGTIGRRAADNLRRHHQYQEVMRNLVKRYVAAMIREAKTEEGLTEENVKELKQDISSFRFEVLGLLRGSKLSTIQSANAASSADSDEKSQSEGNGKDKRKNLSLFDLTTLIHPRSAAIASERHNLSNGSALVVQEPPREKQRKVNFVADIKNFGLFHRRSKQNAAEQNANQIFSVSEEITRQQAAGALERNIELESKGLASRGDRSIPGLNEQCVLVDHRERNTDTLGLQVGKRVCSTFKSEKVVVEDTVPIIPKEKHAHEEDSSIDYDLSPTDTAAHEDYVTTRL

[6] = molecular target: Short transient receptor potential channel 4 (Mus musculus) (UniProt Q9QUQ5); assay: inhibitors of mouse TRPC4 channel, confirmation, cell-based, second round, Fluo4, HEK293 TRPC4beta/mu-opioid, 1 µM (AID 2637;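 active = calcium signal ratio cut to more than 3 SD under the fully stimulated control mean yet still positive, in both repeats and the primary screen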); conditions: Fluo4 calcium flux, DAMGO, at 1 µM; active compounds read high
[7] = molecular target: Short transient receptor potential channel 4 (Mus musculus) (UniProt Q9QUQ5); assay: TRPC4 positive allosteric modulators, dose response, cell-based, HEK293 TRPC4/mu-opioid, Fluo-4 calcium, EC20 DAMGO (AID 434941;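 active = earlier screen potentiator hit that boosts the TRPC4 ion channel at some dose, with a dose response; inactive = no potentiation, no dose response, or not a prior hit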;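 also: calcium entry triggered by an EC20 dose of DAMGO at the co-expressed mu-opioid receptor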)
[8] = molecular target: Short transient receptor potential channel 4 (Mus musculus) (UniProt Q9QUQ5); assay: mouse TRPC4 channel inhibitors, dose response, cell-based, HEK293 TRPC4/mu-opioid, Fluo-4 calcium (AID 434942;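 active = primary screen inhibitor hit that blocks the TRPC4 channel at some tested dose, yielding a dose curve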)
[9] = molecular target: Short transient receptor potential channel 6 (Mus musculus) (UniProt Q61143); assay: inhibition of mouse TRPC6 channel, confirmation, selectivity assay for TRPC4 inhibitor project, cell-based, HEK293, membrane potential dye, duplicate (AID 434948;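 active = active in primary screen and both duplicates, each dropping signal beyond three positive-control SD with fluorescence still positive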); conditions: HEK293 TRPC6, membrane potential dye fluorescence, at 10 µM, stimulated with maximal-effect acetylcholine; active compounds read high
Short transient receptor potential channel 6 (Mus musculus), sequence (Q61143 whole entry, looked up): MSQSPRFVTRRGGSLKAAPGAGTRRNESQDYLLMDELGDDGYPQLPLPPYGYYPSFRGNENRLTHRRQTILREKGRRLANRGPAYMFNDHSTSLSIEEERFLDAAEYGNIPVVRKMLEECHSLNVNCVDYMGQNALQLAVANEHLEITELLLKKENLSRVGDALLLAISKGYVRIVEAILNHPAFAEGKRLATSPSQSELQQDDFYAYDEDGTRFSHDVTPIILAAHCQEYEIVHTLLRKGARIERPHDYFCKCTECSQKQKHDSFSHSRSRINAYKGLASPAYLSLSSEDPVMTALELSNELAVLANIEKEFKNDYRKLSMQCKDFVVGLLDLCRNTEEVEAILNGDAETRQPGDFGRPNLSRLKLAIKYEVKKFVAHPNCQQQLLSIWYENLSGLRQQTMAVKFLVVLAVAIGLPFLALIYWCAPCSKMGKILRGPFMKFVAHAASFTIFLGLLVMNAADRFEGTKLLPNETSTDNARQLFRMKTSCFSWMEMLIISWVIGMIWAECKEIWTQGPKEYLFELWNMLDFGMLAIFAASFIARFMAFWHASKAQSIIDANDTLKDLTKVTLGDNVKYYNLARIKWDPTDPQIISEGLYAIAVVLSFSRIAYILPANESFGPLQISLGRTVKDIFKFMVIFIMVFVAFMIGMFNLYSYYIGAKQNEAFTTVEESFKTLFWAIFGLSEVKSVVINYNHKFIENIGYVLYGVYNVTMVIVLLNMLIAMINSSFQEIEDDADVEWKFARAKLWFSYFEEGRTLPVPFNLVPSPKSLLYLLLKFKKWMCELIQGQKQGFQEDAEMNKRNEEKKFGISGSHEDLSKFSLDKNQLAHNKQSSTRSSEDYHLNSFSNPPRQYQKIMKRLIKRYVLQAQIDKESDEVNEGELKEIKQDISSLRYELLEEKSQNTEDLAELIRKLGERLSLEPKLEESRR

[10] = molecular target: Short transient receptor potential channel 6 (Mus musculus) (UniProt Q61143); assay: activation of mouse TRPC6 channel, confirmation, selectivity assay for TRPC4 activator project, cell-based, HEK293, membrane potential dye, duplicate (AID 434950;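 active = membrane potential signal rise above negative control mean plus 3 SD in both duplicates, also active in the earlier TRPC4 screen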;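 as to activation: 0% = buffer only wells and 100% = acetylcholine maximal-effect wells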); conditions: HEK293 TRPC6, membrane potential fluorescence, at 10 µM; active compounds read high
[11] = molecular target: Short transient receptor potential channel 6 (Mus musculus) (UniProt Q61143); assay: TRPC6 potentiation by TRPC4 potentiator hits, confirmation, selectivity assay for TRPC4 potentiator project, HEK293 cells, membrane potential dye, duplicate (AID 434952;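 active = compound raising the membrane signal above positive-control mean plus 3 SD in both repeats, and a primary screen hit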); conditions: HEK293 TRPC6, membrane potential dye fluorescence, at 10 µM, maximal acetylcholine added after compound; active compounds read high
[12] = molecular target: Short transient receptor potential channel 4 (Mus musculus) (UniProt Q9QUQ5); assay: calcium flux activators in TRPC4/5HT1a cells, counter-screen for TRPC4 activator project, cell-based, second counter screen, HEK293 TRPC4/5HT1a, Fluo-4 (AID 434977;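 active = calcium signal rise above buffer-control mean plus 5 SD in both duplicates, and also a hit in the primary screen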;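 as to activation: plate controls were assay buffer for no effect and maximal serotonin response for full effect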); conditions: Fluo-4 calcium flux, at 10 µM; active compounds read high
[13] = calcium flux inhibitors in TRPC4/5HT1a cells, confirmation, counter-screen for TRPC4 inhibitor project, cell-based, second counter screen, HEK293 TRPC4/5HT1a, Fluo-4 (AID 434978;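 active = primary screen active whose calcium signal fell more than 3 SD beyond the full-serotonin control mean in both duplicate plates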;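 also: serotonin given first at submaximal then at maximal dose after compound preincubation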); conditions: Fluo-4 calcium flux, at 10 µM, serotonin added to trigger calcium flux; active compounds read high
[14] = system: TRPC4 (mouse), co-expressed with 5HT1a in HEK293; assay: calcium flux potentiators in TRPC4/5HT1a cells, confirmation, counter-screen for TRPC4 potentiator project, cell-based, second counter screen, HEK293 TRPC4/5HT1a, Fluo-4 (AID 434979;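 active = signal rise over 3 SD above mean of control wells given weak agonist, in both repeats and first screen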); conditions: Fluo-4 calcium flux, at 10 µM, serotonin added at its EC20 dose; active compounds read high
[15] = calcium flux activation in mu-opioid HEK293 cells, confirmation, counter-screen for TRPC4 activator project, cell-based, HEK293 mu-opioid receptor line (AID 449723;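 active = hit in primary screen, with calcium signal over 5 SD above buffer well mean in both duplicates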;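 also: counter screen cells carry the mu-opioid receptor alone and lack TRPC4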); conditions: Fluo-4 calcium fluorescence, at 10 µM; active compounds read high
[16] = calcium flux enhancement in mu-opioid HEK293 cells, confirmation, counter-screen for TRPC4 allosteric potentiator project, cell-based, HEK293 mu-opioid receptor line (AID 449724;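 active = calcium signal rise more than 3 SD above the low-dose agonist control mean, in both duplicate plates and the primary screen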); conditions: Fluo-4 calcium flux, at 10 µM, compound added before EC20 DAMGO stimulus; active compounds read high

CN1CCN(c2ccc(NC(=O)c3ccc(-c4cccc([N+](=O)[O-])c4)o3)cc2)CC1
active: activation [1] 87%
inactive: outcome [2] | outcome [3] | outcome [4] | outcome [5] | outcome [6] | outcome [7] | outcome [8] | outcome [9] | outcome [10] | outcome [11] | outcome [12] | outcome [13] | outcome [14] | outcome [15] | outcome [16]

COc1ccc(CC(=O)NCC(c2ccc(OC)cc2)N(C)C)cc1 (stereo not drawn)
active: activation [1] 200% | activation [2] 95% | activation [10] 46.5%
inactive: outcome [3] | outcome [4] | outcome [5] | outcome [6] | outcome [7] | outcome [8] | outcome [9] | outcome [11] | outcome [12] | outcome [13] | outcome [14] | outcome [15] | outcome [16]

Cc1cccc(NC(=S)NCC(c2ccccc2)N(C)C)c1 (stereo not drawn)
inactive: outcome [3] | outcome [4] | outcome [5] | outcome [6] | outcome [7] | outcome [8] | outcome [9] | outcome [11] | outcome [12] | outcome [13] | outcome [14] | outcome [15] | outcome [16]
active: activation [1] 176% | activation [2] 152% | activation [10] 39.5%

CCCN1CCN(C(=O)Cn2c(=O)oc3cc(S(=O)(=O)NCc4ccccc4)ccc32)CC1
active: activation [1] 168% | activation [12] 26.3%
inactive: outcome [2] | outcome [3] | outcome [4] | outcome [5] | outcome [6] | outcome [7] | outcome [8] | outcome [9] | outcome [10] | outcome [11] | outcome [13] | outcome [14] | outcome [15] | outcome [16]

O=C(O)c1ccc(-c2ccc(/C=N/Nc3ccc([N+](=O)[O-])cc3)o2)cc1
active: activation [1] 120% | potentiation [4] 11% | activation [10] 442% | activation [12] 111% | activation [15] 106%
inactive: outcome [2] | outcome [3] | outcome [5] | outcome [6] | outcome [7] | outcome [8] | outcome [9] | outcome [11] | outcome [13] | outcome [14] | outcome [16]

COc1ccc(/C=N/NC(=O)C2COc3ccccc3O2)cc1OC (stereo not drawn)
active: activation [1] 114% | activation [2] 59% | activation [10] 45% | activation [12] 52.1%
inactive: outcome [3] | outcome [4] | outcome [5] | outcome [6] | outcome [7] | outcome [8] | outcome [9] | outcome [11] | outcome [13] | outcome [14] | outcome [15] | outcome [16]

CN(C)CCCN(C(=O)c1ccc(S(=O)(=O)N2CCCCCC2)cc1)c1nc2c(F)cc(F)cc2s1
active: activation [1] 133%
inactive: outcome [2] | outcome [3] | outcome [4] | outcome [5] | outcome [6] | outcome [7] | outcome [8] | outcome [9] | outcome [10] | outcome [11] | outcome [12] | outcome [13] | outcome [14] | outcome [15] | outcome [16]

O=C1NCN(c2ccccc2)C12CCN(CCCC(c1ccc(F)cc1)c1ccc(F)cc1)CC2
inactive: outcome [1] | outcome [2] | outcome [3] | outcome [4] | outcome [5] | outcome [6] | outcome [7] | outcome [8] | outcome [9] | outcome [11] | outcome [12] | outcome [13] | outcome [14] | outcome [15] | outcome [16]
active: activation [10] 31%
